Experimental data reported in PubChem BioAssay (NCATS).
Records with an inconclusive call do not appear. Entries that show only a call come without a potency. Active and inactive are the calls of the source. Calls follow the shape of the dose curve; as a rule, active = well fitted curve in the direction sought with a large enough effect; inconclusive = small, poorly fitted or top-dose-only effect, or another doubt; inactive = no such curve, though single readings can be large; an effect the other way counts as inactive or inconclusive.

Columns and labels:
[1] = qHTS of pediatric cancer cell lines to identify multiple opportunities for drug repurposing: Primary screen for SK-N-SH cells (AID 1347098); also: nearly all actives have a fitted effect of over 65% in size; also: potency is read from the fitted curve at half-maximal effect
Outline: (§1)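 Cells (500-1,000/well) rested 5 h, then received compounds for 48 h; metabolically active cells were measured by CellTiter-Glo luminescence. Final concentrations spanned up to 46 µM (MIPE, 11-point) or 0.59 nM-46 µM (NPC, 8-point) in primary screens, 11-point in follow-ups.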

[2] = qHTS of pediatric cancer cell lines to identify multiple opportunities for drug repurposing: Primary screen for NB1643 cells (AID 1347099); also: nearly all actives have a fitted effect of over 50% in size; also: potency is read from the fitted curve at half-maximal effect
Outline: (§2)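 Following a 5-hour attachment period, cells at 500-1,000/well received compounds and were cultured for 48 hours. CellTiter-Glo was added and luminescence read to estimate viable, metabolically active cells.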

[3] = qHTS of pediatric cancer cell lines to identify multiple opportunities for drug repurposing: Primary screen for LAN-5 cells (AID 1347100); also: potency is read from the fitted curve at half-maximal effect
Outline: as §1

[4] = qHTS of pediatric cancer cell lines to identify multiple opportunities for drug repurposing: Primary screen for Rh18 cells (AID 1347102); also: nearly all actives have a fitted effect of over 65% in size; also: potency is read from the fitted curve at half-maximal effect
Outline: as §1

[5] = qHTS of pediatric cancer cell lines to identify multiple opportunities for drug repurposing: Primary screen for OHS-50 cells (AID 1347103); also: nearly all actives have a fitted effect of over 40% in size; also: potency is read from the fitted curve at half-maximal effect
Outline: as §1

[6] = qHTS of pediatric cancer cell lines to identify multiple opportunities for drug repurposing: Primary screen for RD cells (AID 1347104); also: nearly all actives have a fitted effect of over 55% in size
Outline: as §2

[7] = qHTS of pediatric cancer cell lines to identify multiple opportunities for drug repurposing: Primary screen for control Hh wild type fibroblast cells (AID 1347106);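 also: series mostly up to about 46 µM; a drop in luminescence marks cytotoxicity and a rise apparent proliferation; nearly all actives have a fitted effect of over 55% in size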
Outline: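 Cells (500-1,000/well) in growth media were settled 5 h at 37 degrees C, then given compounds for 48 h. Viability was read as CellTiter-Glo luminescence. Primary runs used MIPE at 11 points (0.78 nM-46 µM) and NPC at 8 points (0.59 nM-46 µM); follow-ups used 11 points.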

[8] = qHTS of pediatric cancer cell lines to identify multiple opportunities for drug repurposing: Confirmatory screen for SK-N-MC cells (AID 1347111);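 also: potency is read from the fitted curve at half-maximal effect; cells exposed to compound for 48 h before the readout; nearly all actives have a fitted effect of over 70% in size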
Outline: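 Seed 500-1,000 cells/well; rest 5 h at 37 degrees C. Pin-transfer compounds, 11-point titration. Incubate 48 h. Add CellTiter-Glo, 15 min RT, read luminescence.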

[9] = qHTS of pediatric cancer cell lines to identify multiple opportunities for drug repurposing: Confirmatory screen for BT-12 cells (AID 1347112); also: nearly all actives have a fitted effect of over 55% in size; also: potency is read from the fitted curve at half-maximal effect
Outline: as §1

[10] = qHTS of pediatric cancer cell lines to identify multiple opportunities for drug repurposing: Confirmatory screen for LAN-5 cells (AID 1347113); also: potency is read from the fitted curve at half-maximal effect; nearly all actives have a fitted effect of over 65% in size
Outline: as §1

[11] = qHTS of pediatric cancer cell lines to identify multiple opportunities for drug repurposing: Confirmatory screen for NB-EBc1 cells (AID 1347115);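 also: cells exposed to compound for 48 h before the viability read; nearly all actives have a fitted effect of over 45% in size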; also: potency is read from the fitted curve at half-maximal effect
Outline: as §1

[12] = qHTS of pediatric cancer cell lines to identify multiple opportunities for drug repurposing: Confirmatory screen for TC32 cells (AID 1347118);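 also: potency is read from the fitted curve at half-maximal effect; cells exposed to compound for 48 h before the read; nearly all actives have a fitted effect of over 65% in size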
Outline: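 Measured quantity: luminescence from CellTiter-Glo, reflecting metabolically active TC32 cells following 48 h of compound. Curves came straight from multi-point titrations, with 8 or 11 points in primary and 11 in confirmatory screening.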

[13] = qHTS of pediatric cancer cell lines to identify multiple opportunities for drug repurposing: Confirmatory screen for MG 63 (6-TG R) cells (AID 1347119); also: potency is read from the fitted curve at half-maximal effect; nearly all actives have a fitted effect of over 55% in size
Outline: as §1

[14] = qHTS of pediatric cancer cell lines to identify multiple opportunities for drug repurposing: Primary screen for MG 63 (6-TG R) cells (AID 1347105); also: nearly all actives have a fitted effect of over 50% in size
Outline: as §2

[15] = qHTS of pediatric cancer cell lines to identify multiple opportunities for drug repurposing: Primary screen for Rh30 cells (AID 1347107); also: series mostly up to about 46 µM; nearly all actives have a fitted effect of over 75% in size
Outline: as §1

[16] = qHTS of pediatric cancer cell lines to identify multiple opportunities for drug repurposing: Primary screen for Rh41 cells (AID 1347108);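 also: series mostly up to about 46 µM; luminescence drop marks cytotoxic hits; nearly all actives have a fitted effect of over 70% in size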
Outline: as §2

[17] = qHTS of pediatric cancer cell lines to identify multiple opportunities for drug repurposing: Confirmatory screen for A673 cells (AID 1347110)
Outline: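 Viability was read as ATP luminescence (CellTiter-Glo) after 48 h of compound exposure at 37 C in A673 cells seeded at 500-1,000/well. Titrations reached 46 uM final, with 11 points in the confirmatory screen. Concentration-response curves were fitted directly.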

[18] = qHTS of pediatric cancer cell lines to identify multiple opportunities for drug repurposing: Confirmatory screen for DAOY cells (AID 1347114); also: nearly all actives have a fitted effect of over 65% in size
Outline: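 Viability measured as metabolically active cells via CellTiter-Glo luminescence following 48 hours of compound exposure, 11-point dilutions in confirmatory testing. 500-1,000 cells/well plated 5 hours before dosing; controls were DMSO and 2.3 µM bortezomib.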

[19] = qHTS of pediatric cancer cell lines to identify multiple opportunities for drug repurposing: Confirmatory screen for BT-37 cells (AID 1347117); also: nearly all actives have a fitted effect of over 55% in size
Outline: as §1

[20] = qHTS of pediatric cancer cell lines to identify multiple opportunities for drug repurposing: Primary screen for BT-12 cells (AID 1347101); also: nearly all actives have a fitted effect of over 25% in size
Outline: as §1

Row | Structure (SMILES) | Potency [1] | Potency [2] | Potency [3] | Potency [4] | Potency [5] | Potency [6] | Potency [7] | Potency [8] | Potency [9] | Potency [10] | Potency [11] | Potency [12] | Potency [13] | Potency [14] | Potency [15] | Potency [16] | Potency [17] | Potency [18] | Potency [19] | Potency [20]
1 | O=c1[nH]sc2cc(Cl)ccc12 | 0.217 µM (active) | 0.168 µM (active) | 0.001 µM (active) | 18.8 µM (active) | 13.8 µM (active) | inactive | inactive | 9.27 µM (active) | 16.5 µM (active) | 10.4 µM (active) | 20.8 µM (active) | 20.8 µM (active) | 20.8 µM (active) |  |  |  |  |  |  | 
2 | Nc1ccc(C(=O)OCC(O)CO)cc1 (stereo not given) | inactive | 0.001 µM (active) | inactive | inactive | inactive | inactive |  |  |  |  |  |  |  | inactive | inactive | inactive |  |  |  | 
3 | Nc1c(NC/C=C\COc2cc(CN3CCCCC3)ccn2)c(=O)c1=O | inactive | inactive | inactive | inactive | inactive | inactive | inactive |  |  |  |  |  |  | inactive | inactive | inactive |  |  |  | 
4 | CC(C)(Oc1ccc(Cl)cc1)C(=O)OCCCOC(=O)C(C)(C)Oc1ccc(Cl)cc1 | inactive | inactive | inactive | inactive | inactive | inactive | inactive |  |  |  |  |  |  | inactive | inactive | inactive |  |  |  | 
5 | CCc1cccc2c(CCO)c[nH]c12 | inactive | inactive | inactive | inactive | inactive | inactive | inactive |  |  |  |  |  |  | inactive | inactive | inactive |  |  |  | 
6 | CSCC[C@H](NC(=O)[C@H](Cc1c[nH]c2ccccc12)NC(=O)CCNC(=O)OC(C)(C)C)C(=O)N[C@@H](CC(=O)O)C(=O)N[C@@H](Cc1ccccc1)C(N)=O | inactive | inactive | inactive | inactive | inactive | inactive | inactive |  |  |  |  |  |  | inactive | inactive | inactive |  |  |  | 
7 | Cc1cc(CCCOc2c(C)cc(-c3noc(C(F)(F)F)n3)cc2C)on1 | inactive | inactive | inactive | inactive | 19.5 µM (active) | inactive | inactive |  |  |  |  |  |  | inactive | inactive | inactive |  |  |  | 
8 | O=C1CC[C@H](C(=O)N2CCCCC2)N1 | inactive | inactive | inactive | inactive | inactive | inactive | inactive |  |  |  |  |  |  | inactive | inactive | inactive |  |  |  | 
9 | CCN(CC)CC(=O)OCC(=O)[C@@]1(O)CC[C@H]2[C@@H]3CCC4=CC(=O)CC[C@]4(C)[C@H]3[C@@H](O)C[C@@]21C | inactive | inactive | inactive | inactive | inactive | inactive | inactive |  | inactive |  | inactive | 11.7 µM (active) |  | inactive | inactive | inactive | inactive | inactive | inactive | 
10 | Cn1cc(S(C)=O)c(=O)c2ccc(F)cc21 (stereo not given) | inactive | inactive |  | inactive | inactive | inactive | inactive |  |  |  |  |  |  | inactive | inactive |  |  |  |  | inactive
11 | OC(CCCN1CCCCC1)(c1ccccc1)c1ccccc1 | inactive | inactive | inactive |  |  | inactive | inactive |  |  |  |  |  |  | inactive | inactive | inactive |  |  |  | 
12 | CC(=O)c1cc2ccccc2s1 | inactive | inactive | inactive | inactive | inactive | inactive | inactive |  |  |  |  |  |  | inactive | inactive | inactive |  |  |  | 
13 | Cc1cnc(NS(=O)(=O)c2ccc(N)cc2)nc1 | inactive | inactive | inactive | inactive | inactive | inactive | inactive |  |  |  |  |  |  | inactive | inactive | inactive |  |  |  | 
14 | COC(=O)C1=C(C)NC(C)=C(C(=O)OCCc2ccc(N3CCN(C(c4ccccc4)c4ccccc4)CC3)cc2)C1c1cccc([N+](=O)[O-])c1 (stereo not given) | inactive | inactive | inactive | inactive | inactive | inactive | inactive |  |  |  |  |  |  | inactive | inactive | inactive |  |  |  | 
15 | CO/N=C(/C(=O)N[C@@H]1C(=O)N2C(C(=O)O)=C(Cn3nnc(C)n3)CS[C@H]12)c1csc(N)n1 | inactive | inactive |  | inactive | inactive | inactive | inactive |  |  |  |  |  |  | inactive | inactive |  |  |  |  | inactive
16 | C[C@@]12CCC[C@H]1[C@@H]1CC[C@H]3C[C@@H](O)CC[C@]3(C)[C@H]1CC2 | inactive | inactive | inactive | inactive |  | inactive | inactive |  |  |  |  |  |  |  | inactive | inactive |  |  |  | 
17 | CCOC(=O)N1CCC(n2c(=O)[nH]c3cc(Cl)ccc32)CC1 | inactive | inactive | inactive | inactive |  | inactive |  |  |  |  |  |  |  | inactive | inactive | inactive |  |  |  | 
